In PubChem BioAssay (NCATS):
Inconclusive results are not listed. Activity calls are given as the source filed them. Calls come from the whole dose curve; as a rule, active = well fitted curve in the direction sought with a large enough effect; inconclusive = small, poorly fitted or top-dose-only effect, or another doubt; inactive = no such curve, though single readings can be large; an effect the other way counts as inactive or inconclusive.

Legend:
[1] = target: Rap guanine nucleotide exchange factor 3 (Homo sapiens) (UniProt O95398); assay: Confirmatory qHTS for agonist of cAMP-regulated guanine nucleotide exchange factor 3 (EPAC1) (AID 1645881);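 note: EPAC1 catalysed release of BODIPY-GDP from Rap1B seen as fluorescence loss; 100% = effect of cAMP agonist control; nearly all actives have a fitted effect of over 75% in size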
[2] = target: Rap guanine nucleotide exchange factor 4 (Homo sapiens) (UniProt Q8WZA2); assay: Confirmatory qHTS for agonist of cAMP-regulated guanine nucleotide exchange factor 4 (EPAC2) (AID 1645884);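 note: nucleotide exchange releases bodipy-GDP from Rap1 and this lowers its fluorescence; % is set by controls: 0 for no effect and ±100 for the full control effect; nearly all actives have a fitted effect of over 65% in size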
[3] = target: Rap guanine nucleotide exchange factor 3 (Homo sapiens) (UniProt O95398); assay: Counterscreen qHTS for antagonist of cAMP-regulated guanine nucleotide exchange factor 3 (EPAC1) (AID 1645888);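 note: fluorescence loss as bound BODIPY-GDP is released from Rap1B; % of control where 0% means no effect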
Outline: (§1)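 Measured: fluorescence of BODIPY-GDP bound to Rap1B, which falls as exchange proceeds. Conditions include 50 uM competing GDP, 5 and 30 min reads, and a later cAMP challenge for antagonist detection.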

[4] = target: Rap guanine nucleotide exchange factor 3 (Homo sapiens) (UniProt O95398); assay: Counterscreen qHTS for agonist of cAMP-regulated guanine nucleotide exchange factor 3 (EPAC1) (AID 1645889); note: % of control where 0% means no effect; nearly all actives have a fitted effect of over 40% in size
Outline: as §1

[5] = target: Rap guanine nucleotide exchange factor 4 (Homo sapiens) (UniProt Q8WZA2); assay: Confirmatory qHTS for antagonist of cAMP-regulated guanine nucleotide exchange factor 4 (EPAC2) (AID 1645885); note: % is set by controls: 0 for no effect and ±100 for the full control effect; nearly all actives have a fitted effect of over 25% in size

Rap guanine nucleotide exchange factor 4 (Homo sapiens), sequence (Q8WZA2 whole entry, looked up): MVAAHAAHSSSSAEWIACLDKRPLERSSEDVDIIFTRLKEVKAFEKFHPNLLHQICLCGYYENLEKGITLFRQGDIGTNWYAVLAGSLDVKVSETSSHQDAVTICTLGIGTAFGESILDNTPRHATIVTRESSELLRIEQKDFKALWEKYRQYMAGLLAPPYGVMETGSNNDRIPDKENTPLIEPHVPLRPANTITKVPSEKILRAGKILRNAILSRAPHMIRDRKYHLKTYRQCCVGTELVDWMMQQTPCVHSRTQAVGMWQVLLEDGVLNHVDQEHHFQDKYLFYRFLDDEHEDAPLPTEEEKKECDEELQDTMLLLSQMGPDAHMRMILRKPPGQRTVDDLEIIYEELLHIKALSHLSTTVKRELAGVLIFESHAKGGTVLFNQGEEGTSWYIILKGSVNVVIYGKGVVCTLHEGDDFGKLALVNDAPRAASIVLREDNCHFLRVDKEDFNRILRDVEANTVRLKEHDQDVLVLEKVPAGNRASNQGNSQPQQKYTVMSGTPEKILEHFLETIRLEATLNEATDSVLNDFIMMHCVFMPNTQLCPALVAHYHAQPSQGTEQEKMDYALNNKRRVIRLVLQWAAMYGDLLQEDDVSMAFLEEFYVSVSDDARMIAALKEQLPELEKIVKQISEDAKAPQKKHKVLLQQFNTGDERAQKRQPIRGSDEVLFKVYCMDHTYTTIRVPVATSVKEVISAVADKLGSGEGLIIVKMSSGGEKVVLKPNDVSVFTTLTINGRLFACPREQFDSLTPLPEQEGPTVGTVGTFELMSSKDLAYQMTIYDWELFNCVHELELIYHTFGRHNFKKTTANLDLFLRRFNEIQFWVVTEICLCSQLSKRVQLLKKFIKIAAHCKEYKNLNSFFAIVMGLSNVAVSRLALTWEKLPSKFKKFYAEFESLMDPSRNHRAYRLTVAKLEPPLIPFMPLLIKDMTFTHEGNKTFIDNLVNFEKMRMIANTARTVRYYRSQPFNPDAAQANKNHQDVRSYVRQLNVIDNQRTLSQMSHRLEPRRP
Rap guanine nucleotide exchange factor 3 (Homo sapiens), sequence (O95398 whole entry, looked up): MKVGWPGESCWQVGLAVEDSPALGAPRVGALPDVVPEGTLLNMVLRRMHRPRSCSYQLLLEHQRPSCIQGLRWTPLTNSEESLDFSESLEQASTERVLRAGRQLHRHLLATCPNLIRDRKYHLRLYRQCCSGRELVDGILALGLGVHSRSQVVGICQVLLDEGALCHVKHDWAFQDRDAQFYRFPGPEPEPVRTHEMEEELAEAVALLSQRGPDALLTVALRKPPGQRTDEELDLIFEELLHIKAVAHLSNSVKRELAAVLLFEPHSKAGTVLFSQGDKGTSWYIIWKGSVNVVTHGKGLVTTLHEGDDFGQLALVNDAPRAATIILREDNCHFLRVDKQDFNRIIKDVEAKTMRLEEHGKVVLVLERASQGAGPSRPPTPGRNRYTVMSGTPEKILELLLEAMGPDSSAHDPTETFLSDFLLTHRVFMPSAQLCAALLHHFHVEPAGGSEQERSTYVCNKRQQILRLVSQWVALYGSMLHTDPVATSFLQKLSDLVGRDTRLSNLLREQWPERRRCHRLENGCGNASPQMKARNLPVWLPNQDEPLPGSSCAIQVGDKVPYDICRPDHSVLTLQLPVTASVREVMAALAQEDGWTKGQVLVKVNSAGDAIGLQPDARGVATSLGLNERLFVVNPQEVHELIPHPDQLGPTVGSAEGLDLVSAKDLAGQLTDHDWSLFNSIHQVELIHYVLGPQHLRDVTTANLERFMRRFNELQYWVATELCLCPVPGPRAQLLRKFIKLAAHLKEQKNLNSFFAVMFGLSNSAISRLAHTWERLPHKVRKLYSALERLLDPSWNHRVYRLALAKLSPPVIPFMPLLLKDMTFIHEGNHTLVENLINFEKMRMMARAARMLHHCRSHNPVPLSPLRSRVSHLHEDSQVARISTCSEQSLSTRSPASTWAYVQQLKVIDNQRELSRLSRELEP

Cc1oc(-c2ccccc2)nc1CN1C(=O)CN=C(c2ccccc2)c2ccccc21
inactive: Potency [1] | activation [2] 7.27% [at 17.1 µM, percent relative to cAMP agonist control] | activity change, negative = inhibition [3] -7.89% [at 30.8 µM] | activation [4] 28.8% [at 30.8 µM]

CCOC(=O)[C@]12Cc3cc(Cl)ccc3[C@H]1N(CC(=O)OC)C(=O)c1ccccc12
inactive: Potency [1] | Potency [2] | outcome [3] | Potency [4]

Cn1ncnc2c(=O)n(C)c(=O)nc1-2
inactive: Potency [1] | Potency [2] | Potency [5] | outcome [3] | Potency [4]
